# Only some compounds are listed: those with a hit (about 1.4% of all), similar ones and a draw of the others.
# MRP resist rev – reversal of MRP1-mediated doxorubicin resistance, primary screen, H69AR cells, doxorubicin co-treatment. H69AR cells + 2 uM doxorubicin, CellTiter-Glo, 72 h. differential viability (reversal), % at 10 µM. hit rate 0.04% among 85,000. AID 602, 2007;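 active = viability drop by adding the cancer drug above about 55%, with treated viability meeting a 40% cutoff, limit read from the data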;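 note: larger differential means the compound sensitizes cells more to doxorubicin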
# MRP-1 activ – H69AR viability gain despite doxorubicin, primary screen, MRP-1 activator project, H69AR cells, CellTiter-Glo. hit rate 0.61% among 140,000. viability rescue. viability increase, % at 10 µM;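 active = viability gain under doxorubicin at or above a set limit, the compound median plus 3 SD, cut at about 4.7% in these data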;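 note: MRP-1 overexpressing cells given doxorubicin 25 µM after compound pretreatment; 18-22 h compound pretreatment then 72 h with doxorubicin before readout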
# NFkB transloc pot – enhancers of NFkB p65 translocation in HUVEC – imaging, IL-1B stimulus, high-content imaging, primary screen | HUVEC IL-1B NFkB p65 nuclear translocation imaging | activation, % at 2 µM | hit rate 0.3% among 94,000 | AID 819, 2007;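 active = activation above 40%, about the mean plus 3 SD, also judged a hit on visual image review; inconclusive = activation above 40% but not a hit on visual review; inactive = activation not above 40% and no visual hit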;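 note: percent activation is computed from the nuclear over cytoplasmic p65 intensity ratio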
# sdo1 growth – growth rescue of sdo1-depleted yeast, primary screen, S. cerevisiae, bone marrow failure model; S. cerevisiae sdo1-depleted JHY4D growth rescue, OD600 30 h; active compounds read high; pdr5 snq2 efflux-pump mutant strain; z-score at 10 µM; hit rate 0.21% among 140,000; AID 817, 2007;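 active = z-score above 3 at both the 24 hr and the 30 hr optical density reads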
# IL1B NFkB inh – inhibitors of IL-1B driven NFkB p65 nuclear import, primary screen, imaging, HUVEC, IL-1B stimulus, high-content imaging; inhibition, % at 2 µM; hit rate 0.43% among 94,000; AID 796, 2007; HUVEC IL-1B NFkB p65 nuclear translocation imaging;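 active = inhibition above about 30% together with a positive call from visual inspection of the well image, limit read from the data; inconclusive = inhibition above a set limit but visual check negative; inactive = inhibition not above a set limit, visual check negative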;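 note: nuclear over cytoplasmic p65 intensity ratio measured by imaging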
# HUVEC tox IL1B – cytotoxicity in IL-1B stimulated HUVEC, primary screen, cytotoxicity control for IL-1B NFkB translocation project, imaging, Hoechst nuclear count, IL-1B stimulus; hit rate 0.41% among 94,000; cell count reduction, % at 2 µM; AID 845, 2007; HUVEC cell count loss;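 active = cell count reduction more than 3 SD above the screen-wide mean, cut at about 70% in these data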
# Hits are given with their value; - = inactive; ? = inconclusive; . = no result given.
SMILES,MRP resist rev,MRP-1 activ,NFkB transloc pot,sdo1 growth,IL1B NFkB inh,HUVEC tox IL1B
O=C(N/N=C\CCc1ccccc1)c1ccco1,.,-,.,-,.,.
O=C(NC(=S)Nc1ccccc1)c1cc(-c2ccccc2)nc2ccccc12,.,-,-,-,-,-
CCOC(=O)C1CCCN(Cc2cc(Br)ccc2OC)C1 (stereo not given),-,-,.,-,.,.
O=C(N/N=C/c1cc([N+](=O)[O-])cc([N+](=O)[O-])c1O)/C(=C\c1cccs1)NC(=O)c1ccccc1,.,4.8,.,-,.,.
Cc1ccc(C)c2[nH]c(=O)c(CN(Cc3ccco3)S(=O)(=O)c3ccc4c(c3)OCCO4)cc12,-,5.4,-,-,-,-
CCSc1nnc(NC(=O)Cc2cccc(OC)c2)s1,-,-,-,-,36,-
O=C(NNS(=O)(=O)c1ccc(Br)cc1)c1ccncc1,.,-,-,-,35,-
N#CC1=C(N)Oc2ccc3ccc(O)cc3c2C1c1ccsc1 (stereo not given),.,-,.,-,.,.
CC1CCN(c2nc3ccccc3nc2C(C#N)C(=O)OC2CCCCC2)CC1 (stereo not given),-,-,-,-,97,92
Brc1ccc(CSc2ncn[nH]2)cc1,-,4.9,-,-,-,-
O=C(NCc1ccccc1)c1cccc(COc2ccc(Cl)cc2)c1,.,-,-,-,-,-
COc1cc2c(cc1NC(=O)COC(=O)C(CCSC)NC(=O)c1ccccc1Cl)oc1ccccc12 (stereo not given),.,-,.,-,.,.
Cc1nc(-c2ccccc2)sc1C(=O)CSc1ccccc1,.,-,-,-,-,-
O=C(COC(=O)COc1cccc(Br)c1)Nc1c(Cl)cccc1Cl,.,-,.,-,.,.
O=C(CSc1nc2ccccc2c(=O)[nH]1)Nc1ccc(S(=O)(=O)N2CCCC2)cc1,-,-,-,-,31,-
CCOC(=O)c1ccc(NC(=O)c2cc(OC)c(OC)c(OC)c2Br)cc1,.,-,.,-,.,.
CC(C)(C)NC(=O)C(c1ccsc1)N(CCc1ccccc1)C(=O)Cn1nnc2ccccc21 (stereo not given),.,-,-,-,58,-
Cc1cc(NS(=O)(=O)c2ccc(NC(=O)COc3ccc(Cl)cc3)cc2)no1,-,-,-,-,99,88
O=C1c2cccc3c([N+](=O)[O-])ccc(c23)C(=O)N1c1ccccn1,.,-,.,-,.,.
C=CCn1c(SCC(=O)NC2CCCCC2)nnc1C(C)NC(=O)c1cccs1 (stereo not given),-,-,-,-,-,-
COc1ccc(C(C)=O)cc1CSc1nc2cc(Cl)ccc2o1,-,-,-,-,-,88.1
COc1ccccc1NC(=O)C(CCS(C)(=O)=O)N1C(=O)c2ccccc2C1=O (stereo not given),-,-,42,-,-,-
COc1ccc(-c2cc(C(=O)Nc3sc4c(c3C#N)CCCC4)c3ccccc3n2)cc1,.,6.0,.,-,.,.
CCC(Sc1nc(-c2ccccc2)c(C#N)c(=O)[nH]1)C(=O)Nc1cc(C)on1 (stereo not given),-,11,.,-,.,.
CCn1c(SCC(=O)N2c3ccccc3CC2C)nnc1-c1ccco1 (stereo not given),-,.,-,.,44.9,-
SMILES,MRP resist rev,MRP-1 activ,NFkB transloc pot,sdo1 growth,IL1B NFkB inh,HUVEC tox IL1B
COc1ccc(NS(=O)(=O)c2ccc(OCC(=O)N3CCOCC3)cc2)cc1,-,-,-,-,31,-
Nn1c(SCC(=O)Nc2ccccc2F)nc2ccccc2c1=O,-,8.8,-,-,-,-
O=C(/C=C/c1ccc([N+](=O)[O-])cc1)OCC(=O)N1c2ccccc2Sc2ccccc21,.,-,.,-,.,.
Cc1ccc(C(c2nnnn2CS(=O)(=O)c2ccc(C)cc2)N2CCN(c3ncccn3)CC2)cc1 (stereo not given),-,11,-,-,-,-
N#Cc1nc(COc2ccccc2)oc1N1CCOCC1,-,-,-,-,-,-
CS(=O)(=O)N(CC(=O)N1CCc2ccccc2C1)Cc1ccccc1,-,-,-,-,-,-
COc1ccc(-n2c(C)nc(=O)c(-c3ccccc3)c2C)cc1,-,8.2,-,-,-,-
Cc1cc(NS(=O)(=O)c2ccc(NC(=S)NC(=O)c3ccc(Br)cc3)cc2)no1,.,-,.,-,.,.
COc1ccc(C(=O)NCC(=O)OCC(=O)c2ccc3c(c2)OCCO3)cc1,.,-,-,-,-,-
Cc1cccc(NC(=O)CC2SC(=O)N(c3ccccc3)C2=O)c1 (stereo not given),-,8.9,-,-,-,-
COc1ccc(OC)c(NC(=O)C(=O)N/N=C/c2ccccc2[N+](=O)[O-])c1,.,-,-,-,-,-
Cc1ccc(C(=O)Nc2cc(C)c(OCC(=O)N3CCOCC3)c(C)c2)cc1,-,-,-,-,-,-

# Screening results (PubChem BioAssay)
